Our source for the outcome and AC50 values is PubChem BioAssay (EPA / NIEHS).

What is called AC50 is the midpoint of the concentration-response curve, whichever way the signal moves.

Inconclusive results are not listed. The source made the active and inactive calls. The calls were made as follows, unless noted: active = hit-call score of the fitted dose curve at least 0.9, where 1 is the maximum; inactive = score below 0.9.

The nature of assay [1]: CCTE_Mundy_HCI_Cortical_NOG_NeuriteLength: CCTE's Neurite Outgrowth Assay in rat cortical cells for Neurite Length, Mundy Lab (AID 2284213).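 As to AC50: neurites imaged about 48 to 50 h after chemical exposure began.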 The essentials:
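Neurite length was read by high-content imaging of βIII-tubulin-labelled neurites in rat primary cortical cultures. Activity was fitted relative to DMSO.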

The nature of assay [2]: CCTE_Mundy_HCI_Cortical_Synap_Neur_Matur_NeuriteLength: CCTE's Synaptogenesis and Neurite Maturation Assay in rat cortical cells for Neurite Length, Mundy Lab (AID 2284214). The essentials: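 Neurite length in rat primary cortical cultures is imaged after MAP2, synaptophysin and Hoechst staining. Dosing starts DIV 7, ending DIV 12; DMSO serves as negative control and baseline.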

Assay [3] is described as follows: CCTE_Mundy_HCI_Cortical_Synap_Neur_Matur_NeuriteSpotCountPerNeuron: CCTE's Synaptogenesis and Neurite Maturation Assay in rat cortical cells for Neurite Spot Count per Neuron Count, Mundy Lab (AID 2284215). The essentials: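 Read-out: neurite-associated synaptophysin puncta per neuron, imaged by high-content analysis after MAP2, synaptophysin and Hoechst staining. Rat primary cortical cultures, dosed DIV 7 through DIV 12; DMSO served as baseline.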

Assay [4] can be described thus: CCTE_Mundy_HCI_Cortical_Synap_Neur_Matur_SynapseCount: CCTE's Synaptogenesis and Neurite Maturation Assay in rat cortical cells for Synapse Count, Mundy Lab (AID 2284218). The essentials:
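Synapse count per neuron is measured in rat cortical neurons exposed to chemicals between DIV 7 and DIV 12, with glial growth arrested by AraC at DIV 5. Synaptophysin and MAP2 staining is imaged automatically; activity is fitted relative to DMSO.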

Assay [5] can be described thus: CCTE_Mundy_HCI_hN2_NOG_NeuriteCount: CCTE's Neurite Outgrowth Assay in human hN2 cells for Neurite Count, Mundy Lab (AID 2284219; active = hit-call score of the fitted dose curve at least 0.9, where 1 is the maximum). The essentials:
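In this morphology assay, hNP1-derived neurons received test chemical 2 h post-plating and were fixed two days later in warm paraformaldehyde/sucrose containing Hoechst 33342. Neurites, labelled by rabbit anti-βIII-tubulin (1:800) and Alexa Fluor-488 (1:500), were counted automatically.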

The nature of assay [6]: CCTE_Mundy_HCI_hN2_NOG_NeuriteLength: CCTE's Neurite Outgrowth Assay in human hN2 cells for Neurite Length, Mundy Lab (AID 2284220; active = hit-call score of the fitted dose curve at least 0.9, where 1 is the maximum). The essentials:
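Read-out is neurite length from high-content imaging of βIII-tubulin/Alexa Fluor-488-labelled neurons, referenced to DMSO controls.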

The nature of assay [7]: CCTE_Mundy_HCI_hN2_NOG_NeuronCount: CCTE's Neurite Outgrowth Assay in human hN2 cells for Neuron Count, Mundy Lab (AID 2284221; active = hit-call score of the fitted dose curve at least 0.9, where 1 is the maximum). The essentials: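 Read-out is the number of betaIII-tubulin-positive neurons imaged by automated high-content analysis, with DMSO as negative control.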
Assay [8] is described as follows: CCTE_Mundy_HCI_Cortical_Synap_Neur_Matur_CellBodySpotCount: CCTE's Synaptogenesis and Neurite Maturation Assay in rat cortical cells for Cell Body Spot Count, Mundy Lab (AID 2284223). The essentials: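 Read-out: cell body-associated synaptophysin puncta per neuron, imaged after MAP2, synaptophysin and Hoechst staining. Rat cortical cells, AraC DIV 5, chemical dosing DIV 7, fixation DIV 12. Activity fitted in positive direction relative to DMSO baseline.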

Assay [9] can be described thus: UKN4_HCS_LUHMES_cell_viability: Viability Assessment in the University of Konstanz (UKN) Leist Lab Neurite Outgrowth Assay in human LUHMES cells (UKN4) (AID 2284232). The essentials:
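Human dopaminergic-model LUHMES neurons were exposed to chemicals for 24 h after a 2-day differentiation. Viability was scored by imaging Hoechst H-33342 staining, with activity fitted in both directions relative to DMSO controls.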

Assay [10] is described as follows: UKN2_HCS_IMR90_cell_viability: Viability Assessment in the University of Konstanz (UKN) Leist Lab Neural Crest Cell Migration Assay in human induced IMR90 Pluripotent Stem Cells (UKN2) (AID 2284233).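 Also: viability of neural crest cells differentiated from IMR90 iPSC measured by calcein-AM fluorescence imaging.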 The essentials: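 Neural crest cells derived from IMR90 iPSC migrate into a stopper-free zone for 24 h in EGF/FGF medium, then are exposed to compound for 24 h. Viability assessed by calcein-AM and Hoechst staining with high-content imaging, fitted bidirectionally versus DMSO.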

Assay [11] in a line: CCTE_Mundy_HCI_hNP1_Casp3_7: CCTE's Caspase-Glo 3/7 Assay in human neuroprogenitor cells for Apoptosis, Mundy Lab (AID 2284240). The essentials: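 Luminescent caspase-3/7 readout, 26.5 h post-dose, in human neural progenitor cells from WA09 embryonic stem cells. Cells grew 40–44 h at 37 °C, 5% CO2 before chemical addition. Activity analysed as signal increase over DMSO baseline.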

Assay [12] is described as follows: CCTE_Mundy_HCI_Cortical_Synap_Neur_Matur_NeuronCount: CCTE's Synaptogenesis and Neurite Maturation Assay in rat cortical cells for Neuron Count, Mundy Lab (AID 2284242; active = hit-call score of the fitted dose curve at least 0.9, where 1 is the maximum;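 as to AC50: neuron number from Hoechst nuclei and MAP2 staining by high-content imaging; hits reduce neuron count versus DMSO baseline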). The essentials:
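Imaging-based neuron count in rat cortical cultures after chemical exposure from DIV 7 to DIV 12, with AraC added at DIV 5. Activity is fitted relative to DMSO.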

Assay [13] is described as follows: IUF_NPC2c_oligodendrocyte_migration_120hr: Leibniz Research Institute for Environmental Medicine (IUF) 120-hour Neural Progenitor Cell Migration Assay for Oligodendrocyte Migration (NPC2c) (AID 2284297).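 Also: O4-positive oligodendrocyte migration distance divided by radial glia migration distance.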 The essentials: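 hNPC spheres (GW 16-19 cortex), PDL/laminin, DMEM/F12 3:1 + 1% N2, 37C. Dosing day 0–5, half feed day 3, DMSO ≤0.1%. Fixed 120 h; O4 ICC + Hoechst, HCI. Readout: mean oligodendrocyte distance from sphere edge / radial glia distance.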

Assay [14] is described as follows: TAMU_PeakParms_SingleDonor1434_Chronotropy: Texas A&M University (TAMU) 1.5-hr Human Induced Pluripotent Stem Cell (iPSC)-derived Cardiomyocytes Calcium (Ca+2) Flux Assay for Cardiotoxicity: Chronotropy (changes in peak frequency) (AID 2284217). Particulars: actives raise or lower the signal. The essentials:
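Beat rate, as mean Ca2+-flux peak frequency, was read from donor 1434 iPSC cardiomyocytes 90 min after exposure to 0.2–100 uM test chemical (0.5% DMSO). Wells that stopped beating were excluded; EC05 from bidirectional DMSO-referenced fitting.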

Assay [15] in a line: TAMU_HCS_1.5hr_SingleDonor1434_Cytotoxicity: Cytotoxicity Assessment using High-content Screening (HCS) Fluorescent Imaging for the Texas A&M University (TAMU) 1.5-hr Human Induced Pluripotent Stem Cell (iPSC)-derived Cardiotoxicity Assay (AID 2284234; active = hit-call score of the fitted dose curve at least 0.9, where 1 is the maximum). The essentials:
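Human iPSC-derived cardiomyocytes dosed at 0.2, 1, 10, 100 uM final (0.5% DMSO) for 90 min at 37 C. Hoechst 33342-stained nuclei counted by 10x high-content imaging; POD is EC10, a 10% drop in total cell count versus DMSO.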

A short description of assay [16]: TAMU_PeakParms_SingleDonor1434_QT: Texas A&M University (TAMU) 1.5-hr Human Induced Pluripotent Stem Cell (iPSC)-derived Cardiomyocytes Calcium (Ca+2) Flux Assay for Cardiotoxicity: QT (decay-rise ratio) (AID 2284235; active = hit-call score of the fitted dose curve at least 0.9, where 1 is the maximum). The essentials: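 iPSC-derived cardiomyocytes (single donor 1434) dosed at 0.2, 1, 10, 100 uM final in 0.5% DMSO, 90 min at 37C. Ca2+ flux fluorescence decay/rise ratio; EC05 (5% increase versus DMSO) as POD, excluding beat-arrest and severe-notch data.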

A short description of assay [17]: CCTE_Mundy_HCI_Cortical_Synap_Neur_Matur_NeuriteCount: CCTE's Synaptogenesis and Neurite Maturation Assay in rat cortical cells for Neurite Count, Mundy Lab (AID 2284222).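 As to outcome: exposure from day 7 to day 12 in vitro with readout at day 12.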 The essentials:
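Rat cortical neurons, 96-well; AraC DIV 5; chemical + media change DIV 7; end DIV 12. Fix PFA/Hoechst, anti-MAP2 + anti-synaptophysin IF. HCI neurite count vs DMSO baseline.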

The nature of assay [18]: CCTE_Mundy_HCI_hNP1_Pro_ResponderAvgInten: CCTE's Proliferation Assay in human neuroprogenitor cells, Mundy Lab (AID 2284224; active = hit-call score of the fitted dose curve at least 0.9, where 1 is the maximum). The essentials: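 Proliferation read as average intensity of BrdU-positive cells, imaged at 26.25 h post-dosing: chemical exposure started after 40–44 h culture, BrdU during final 4 h, paraformaldehyde fixation. Positive-direction fit relative to DMSO.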

Assay [19] in a line: CCTE_Mundy_HCI_hNP1_CellTiter: CCTE's Cell Titer-Glo 2 Assay in human neuroprogenitor cells for Viability, Mundy Lab (AID 2284241; active = hit-call score of the fitted dose curve at least 0.9, where 1 is the maximum;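 as to AC50: a hit is a drop in ATP luminescence versus DMSO meaning reduced viability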). The essentials: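 Viability read as luminescent ATP content (CellTiter-Glo, 30 min room temperature) twenty-four hours after dosing, relative to DMSO. Cells: WA09-derived hNP1 neuroprogenitors on poly-L-ornithine/laminin, plated 40 to 44 hours before chemical.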

Assay [20] can be described thus: CCTE_Mundy_HCI_Cortical_NOG_BPCount: CCTE's Neurite Outgrowth Assay in rat cortical cells for Branch Point Count, Mundy Lab (AID 2284237). The essentials: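 Measured 50.33 h after dosing, this morphology endpoint uses rat primary cortical cultures labelled for betaIII-tubulin. Branch points are quantified by high-content imaging, with DMSO as negative control and baseline.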

As to `O=C1NC(=O)C(c2ccccc2)(c2ccccc2)N1`, the call in assay [1], in [2], in assay [3], in [4], in assay [5] and in assay [6] was inactive. Further, the molecule was called inactive in [7], in assay [8], in assay [9], in [10], in [11] and in [12]. Moreover, the result in assay [13] was inactive.
Consider `Cc1occc(=O)c1O`, for which the result in assay [14], in assay [15] and in assay [16] was inactive.
As for `Nc1nc(=S)c2[nH]cnc2[nH]1`, the AC50 in assay [14] is 89.6 µM (active).
On to `CN(C)CCCN1c2ccccc2Sc2ccc(Cl)cc21`, for which the AC50 was 10.7 µM (active) in [1]; 12.8 µM (active) in assay [2]; 11.8 µM (active) in [3]; 11.8 µM (active) in [4]; 11 µM (active) in assay [5]; 14.3 µM (active) in assay [6]. Moreover, the AC50 was 9.61 µM (active) in [7]; 21.1 µM (active) in assay [17]; 14.3 µM (active) in assay [10]; 11.6 µM (active) in assay [11]; 24.7 µM (active) in assay [19]; 13.7 µM (active) in [12]. In addition, in [13], the AC50 was 16.1 µM (active). Moreover, the molecule was called inactive in assay [8] and in [18].
`COC(=O)[C@H]1[C@H]2C[C@@H]3c4[nH]c5cc(OC)ccc5c4CCN3C[C@H]2C[C@@H](OC(=O)c2cc(OC)c(OC)c(OC)c2)[C@@H]1OC`: the result in assay [14], in assay [15] and in [16] was inactive.
In the case of `CC(=O)CC(c1ccccc1)c1c(O)c2ccccc2oc1=O` (stereo not drawn), the outcome in [1], in assay [2], in assay [3], in assay [4], in [17] and in [8] was inactive. Moreover, the call in assay [18], in assay [20], in assay [11], in assay [12] and in assay [13] was inactive.
With `CCc1nc(N)nc(N)c1-c1ccc(Cl)cc1`, the outcome in assay [14] and in assay [16] was inactive.
As to `OCC(O)CO`, the result in assay [1], in assay [2], in assay [3], in [4], in assay [17] and in [8] was inactive. Further, the result in assay [18], in assay [9], in assay [20], in [11], in assay [19] and in assay [13] was inactive.
As to `O=C(O)CC(O)(CC(=O)O)C(=O)O`, the outcome in [14], in [15] and in [16] was inactive.
